Bioassay records from PubChem.
HEK293 tox – cytotoxic compounds in HEK 293 cells. HEK 293 viability, ATP luminescence (CellTiter-Glo), 48-72 h. Potency, µM (titrated, usually from 115 µM), without a hit: top-dose activity change, negative = cytotoxicity, most hits filed as inhibitors. actives 6.6% (n = 94,000). AID 1345083; note: nearly all actives have a fitted effect of over 60% in size
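HEK 293 seeded at 250 cells/well receive compound via pintool. After 48 or 72 hr at 37 degree Celsius, 5% CO2 and 95% humidity, CellTiter-Glo is dispensed and luminescence read following 10 min at room temperature.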
NIH3T3 tox – cytotoxic compounds in NIH 3T3 cells. NIH 3T3 viability, CellTiter-Glo ATP luminescence, 48-72 h. Potency, µM (doses to about 96.7 µM), for the others: at the highest dose activity change, negative = cytotoxicity, actives largely listed as inhibitors. actives 4.3% (n = 94,000). AID 1345082; note: nearly all actives have a fitted effect of over 55% in size
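Cells were seeded at 400 per well, treated with pin-transferred compound, and kept 48 or 72 hr at 37 °C before CellTiter-Glo addition and luminescence imaging of cellular ATP.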
Luciferase inh – Photinus pyralis luciferase inhibition; actives 2.5% (n = 76,000); purified P. pyralis luciferase, luminescence, biochemical; Potency, µM (titrated, usually from 115 µM), actives largely listed as inhibitors; P08659; note: nearly all actives have a fitted effect of over 65% in size
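Purified P. pyralis luciferase (10nM final) in 50mM Tris acetate pH 7.5, 10mM Mg acetate, 0.01% Tween-20, 0.05% BSA with 10uM D-luciferin and 10uM ATP. Compounds titrated qHTS. Luminescence imaged on CCD.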
GPT2 inhibitor – blocks human glutamate pyruvate transaminase 2 | Potency, µM (top dose mostly 57.7 µM), for the others: at the top dose activity change, negative = inhibition, most hits filed as inhibitors | Recombinant GPT2, coupled pyruvate oxidase/HRP Amplex Red fluorescence | Q8TD30 | actives 0.25% (n = 100,000); note: nearly all actives have a fitted effect of over 60% in size
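GPT2 10ng/uL, a-KG 250uM, L-Ala 2mM, HEPES pH7.5 + 0.0001% Tween; 30 min RT. Then Amplex mix (PO/HRP/ThPP), 30 min RT dark, fluorescence. AOA 50uM used as positive control.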
NPR1 antag – human Npr1 receptor antagonism; actives 1.6% (n = 76,000); P16066; Potency, µM (doses to about 46.3 µM), without a hit: top-dose activity change, negative = inhibition, usual class: inhibitors; AID 1347048; HEK293 hNpr1 GloSensor cGMP, ANP-stimulated luminescence; calls by dose curve; note: nearly all actives have a fitted effect of over 60% in size
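Compound pre-incubated 30 min at room temperature on GloSensor-loaded HEK293 cells stably carrying hNpr1 and the pGS-40F cGMP biosensor. Stimulation uses hNppA at 0.1 nM final; luminescence is taken at baseline and 20 min post-agonist.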
Starred values were filed as active, the others as inactive; i = inactive; ? = inconclusive; · = no result given; [ ] = another dose, or the depositor's remark. Shown are actives, neighbours in structure and some others; about 10% of the full set was active somewhere. Unless noted, calls come from the whole dose curve; as a rule, active = well fitted curve in the direction sought with a large enough effect; inconclusive = small, poorly fitted or top-dose-only effect, or another doubt; inactive = no such curve, though single readings can be large; an effect the other way counts as inactive or inconclusive. % is set by controls: 0 for no effect and ±100 for the full control effect; potency is the fitted concentration of half-maximal effect.

SMILES	HEK293 tox	NIH3T3 tox	Luciferase inh	GPT2 inhibitor	NPR1 antag
CN(C)CCNC(=O)c1nc2nc(-c3ccccc3)c(-c3ccccc3F)cc2n1C	50µM*	35µM*	i	4%[88.5 µM]	?
O=C(Nc1cccc(Cl)c1)c1cnc2c(c1)N([S+](=O)([O-])c1cccnc1)CCC2	100µM*	?	i	?	5%[70.6 µM]
CCCN(C)C(=O)c1csc(N2CCN(c3cccc(Cl)c3)CC2)n1	32µM*	?	i	?	?
Cn1cccc1C(=O)N[C@H]1C[C@@H](C(=O)O)N(C(=O)CCCC(=O)N2C[C@@H](NC(=O)c3cccs3)C[C@H]2C(=O)O)C1	1%	-3%	i	i	0%
COc1ccc(S(N)(=O)=O)cc1C(=O)NC1CCOC2(CCOCC2)C1 (centres undefined)	i	i	i	i	9%
O=C1CCCN1CC(=O)N1CCC(C2CCN(Cc3cccc(F)c3F)CC2)C1 (centres undefined)	2%	0%	i	-4%	6%
CC(=O)Nc1cccc(-c2ccnc(-c3nnc(C)n3C(C)C)c2)c1	?	?	i	2%[88.5 µM]	-5%[70.6 µM]
CC(C)c1noc(C2Cc3ccccc3N2C(=O)Nc2ccc3c(c2)OCCO3)n1 (centres undefined)	?	?	16µM*	-10%	-14%
COCCNC(=O)c1ccc(-c2ccc(N3CCCCC3)nc2)cc1	?	-12%	?	-3%	-1%
Cc1cc(=O)n(CC(=O)Nc2ccc(Br)cc2)c(N(C)Cc2ccccc2)n1	?	?	i	-12%	?
COc1ccccc1-c1cc(C(=O)NCc2cccc(C(F)(F)F)c2)nn2cnnc12	40µM*	?	·	-7%	·
COc1ccc(-c2[nH]nc3ncc(-c4cccc(N(C)C)c4)nc23)c(C)c1	?	?	i	-5%[88.5 µM]	3%[70.6 µM]
c1ccc(C2CCN(c3ccc4nnc(-c5ccccn5)n4n3)CC2)cc1	63µM*	32µM*	i	-11%[88.5 µM]	-4%[70.6 µM]
COCCNC(=O)C1(C)CCc2cnc(NCc3ccccc3)nc21 (centres undefined)	-26%[172 µM]	89µM*	i	1%[88.5 µM]	8%[70.6 µM]
O=C(NC1CCOCC1)c1ccc2c(c1)OCCN(c1ccccc1)C2	79µM*	?	i	i	-18%[70.6 µM]
O=C(NCc1ccccc1)c1ccc2nnc(-c3cccc(C(F)(F)F)c3)n2c1	35µM*	?	·	i	·
O=C(c1ccco1)N1CCc2c(nc(-c3ccc(F)cc3)[nH]c2=O)C1	3%	?	i	-8%	-12%
O=C(COc1ccccc1)Nc1ccc([C@@H](O)[C@H]2COCC(=O)N2Cc2ccc(F)cc2)cc1	?	-18%	i	i	-5%
C#CCNC(=O)c1nc2sccn2c1-c1ccc(C(F)(F)F)cc1	?	?	·	-11%[88.5 µM]	·
O=C(C1CCCN1Cc1ccc(-c2cncnc2)cc1)N1CCC(Cc2ccccc2)CC1 (centres undefined)	?	?	·	i	·
CCOCCn1c(=O)[nH]c2cc(C(=O)NCCc3ccc(C)s3)ccc21	?	-25%	40µM*	?	4%
Cc1ccc2c(n1)O[C@@H](COCc1ccccc1)CN(Cc1cccs1)C2=O	32µM*	25µM*	·	3%[27.3 µM]	·
O=C(NCc1ccccc1F)[C@H]1CN(Cc2ccccc2)C[C@H]1C(=O)O	?	?	i	i	-12%
O=C(O)c1ccc(CN2CC(COc3ccccc3)C3(C2)CN(c2ccccc2)C3)cc1 (centres undefined)	?	-22%[138 µM]	i	-12%[88.5 µM]	-22%[70.6 µM]
Cc1cccc(NC(=O)c2cc3c(N4CCSCC4)nc(C)cn3n2)c1	40µM*	?	i	i	-5%
SMILES	HEK293 tox	NIH3T3 tox	Luciferase inh	GPT2 inhibitor	NPR1 antag
CCc1c(C(=O)N2CCC(CO)(Cc3ccccc3)CC2)[nH]c2ccccc12	20µM*	?	i	-3%	-8%
CCN1C[C@H]2COc3cc(OC)ccc3[C@H]2N(C(=O)CC2CCCC2)CCC1=O	-8%	?	·	·	·
O=C1CC2(CCN(Cc3ccccc3)CC2)Oc2ccccc2N1c1ccccc1	?	-24%	i	3%	3%
O=C(NCc1ccc(Cl)cc1)c1cn2cc(-c3ccc(F)cc3)sc2n1	28µM*	?	·	i	·
Cc1noc(C)c1-c1ncc2c(n1)OCCN(Cc1ccccc1)C2=O	-41%[172 µM]	?	i	-9%[88.5 µM]	-8%[70.6 µM]
Cc1nn(C)cc1C(=O)N1C[C@@H](CO)[C@H](c2ccccn2)C1	-9%	1%	i	i	-1%
COc1ccc(-c2cnc3[nH]cc(CC(=O)Nc4ccc(C(F)(F)F)cc4)c3c2)cc1	?	45µM*	i	1%[88.5 µM]	-18%[70.6 µM]
CCOC(=O)[C@H]1[C@@H](O)C(=O)N(C(C)C)C12CCN(C(=O)c1ccc(NC(C)=O)cc1)CC2	-8%	?	·	·	·
O=C(NCc1cccc(Cl)c1)c1cn2cc(-c3ccc(C(F)(F)F)cc3)sc2n1	45µM*	22µM*	·	-7%	·
COc1ccc(CCNC(=O)c2cc(-c3ccc(OC)cc3)nc3c2cnn3C)cc1	?	?	·	i	·
COc1ccc(-c2ccc3c(n2)CN(Cc2ccccc2)C(=O)CO3)cc1F	79µM*	79µM*	i	-16%[88.5 µM]	-17%[70.6 µM]
Fc1ccccc1CN1CCNc2cnc(Nc3ccccc3)cc2C1	100µM*	?	i	-84%[88.5 µM]	?
O=C(c1cccnc1)N1CCCC2(C1)C(=NC1CCCCC1)NC(=O)N2c1cccnc1 (centres undefined)	4%	1%	i	-6%	0%
CCOC(=O)c1ccccc1NC(=O)Cn1nc2n(c1=O)CCCCC2	3%	-30%	i	i	1%
CC(C)(C)n1ccc(C(=O)NC2CC(c3nnc(CO)n3C3CC3)C2)c1 (centres undefined)	-25%	-25%	i	5%	0%
O=C(CN1C(=O)NC2(CCCCC2)C1=O)Nc1ccc(F)cc1	?	-11%	i	-6%	2%
CC1(COc2ccccc2)COc2ccc(C(=O)NCc3cccs3)cc2N1 (centres undefined)	112µM*	?	i	1%[88.5 µM]	-11%[70.6 µM]
CCCCCC(=O)N[C@H]1C[C@@H](Cc2cc(COC(=O)CCCCC)on2)C1(C)C	?	-23%[174 µM]	i	1%[88.5 µM]	-2%[70.6 µM]
COc1cc(F)ccc1-c1cc(C(=O)NCc2c(C)cc(C)[nH]c2=O)c2c(c1)ncn2C	?	25µM*	?	-4%[88.5 µM]	4%[70.6 µM]
CC1=C[C@@H](CNC(=O)CN(C)C)[C@H](C(C)C)C[C@H]1Cc1nc2ccc(C)cc2[nH]1	?	79µM*	i	i	-4%[70.6 µM]
O=C(CN1C(=O)NC(c2ccc(Cl)cc2)C2=C1COC2=O)NCc1ccccc1Cl (centres undefined)	35µM*	?	i	4%	-21%
Cc1ccccc1-c1nccc2c(=O)cc(-c3cccnc3)oc12	112µM*	25µM*	i	0%[88.5 µM]	4%[70.6 µM]
Cc1nc2ccccc2n1Cc1cc(C(=O)N2CCCC2)no1	40µM*	?	i	i	-28%
COc1ccc(-c2ccc3ncc(Nc4cccc(Cl)c4)n3n2)cn1	45µM*	?	i	?	?
